# p97 inhibitor – blocks human p97 ATPase activity; actives 0.42% (n = 220,000); P55072; recombinant p97 ATPase, Kinase-Glo ATP luminescence, 3 h; inhibition, % at 8 µM; AID 1481; in the data active = inhibition above about 15%;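 also: 0% = DMSO vehicle and 100% = wells lacking enzyme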
# Target sequence (P55072 whole entry, looked up): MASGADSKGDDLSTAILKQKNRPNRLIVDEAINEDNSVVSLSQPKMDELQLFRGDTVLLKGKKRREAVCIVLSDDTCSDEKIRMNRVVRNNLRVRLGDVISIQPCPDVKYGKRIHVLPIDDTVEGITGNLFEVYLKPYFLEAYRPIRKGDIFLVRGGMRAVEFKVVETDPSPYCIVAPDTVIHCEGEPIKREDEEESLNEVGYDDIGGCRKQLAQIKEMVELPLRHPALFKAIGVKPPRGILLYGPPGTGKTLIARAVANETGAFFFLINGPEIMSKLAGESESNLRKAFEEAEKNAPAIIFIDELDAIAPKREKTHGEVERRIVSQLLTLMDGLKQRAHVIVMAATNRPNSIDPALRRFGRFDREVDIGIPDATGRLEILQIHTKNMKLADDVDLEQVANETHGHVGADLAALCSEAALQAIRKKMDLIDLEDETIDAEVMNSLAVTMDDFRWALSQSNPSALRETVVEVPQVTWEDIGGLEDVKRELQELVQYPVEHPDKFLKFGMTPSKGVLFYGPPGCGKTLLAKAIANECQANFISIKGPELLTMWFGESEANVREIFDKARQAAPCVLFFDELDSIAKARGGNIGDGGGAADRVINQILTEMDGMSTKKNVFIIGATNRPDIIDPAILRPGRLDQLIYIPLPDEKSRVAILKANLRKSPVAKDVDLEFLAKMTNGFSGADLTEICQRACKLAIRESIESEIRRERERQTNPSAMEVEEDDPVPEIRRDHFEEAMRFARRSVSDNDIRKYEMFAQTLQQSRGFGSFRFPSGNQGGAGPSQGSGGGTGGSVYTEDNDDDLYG
# Insulin prom inh – TRM-6 insulin promoter activity inhibition; TRM-6 cells (human fetal islet line), insulin promoter-eGFP reporter, imaging; reporter expression induced with tamoxifen; inhibition, % at 2 µM; actives 0.9% (n = 130,000); AID 1273;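 active = inhibition above the mean plus 3 SD, with well images judged a real hit on visual review, cut at about 60% in these data, passing the limit was not always enough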
# HCT116 bCat-KO – beta-catenin-lacking colon tumor cell growth suppression | HCT116 beta-catenin knockout viability, CellTiter-Glo, 60 h; active compounds read low | viability, % at 10 µM | actives 1.5% (n = 140,000) | AID 818;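 active = viability at or under a set limit, the compound median less 4 SD, cut at about 6% in these data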;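 also: 0% = Hyamine 1622 control at 20 µM and 100% = untreated cell control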
# ROMK primary – human ROMK K+ channel modulation, primary screen | B-score at 10 µM | P48048 | AID 1918 | Tet-inducible ROMK, thallium flux fluorescence; actives lie on both sides | actives 2% (n = 130,000);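 active = signal ratio slope over the read window, or its plate-corrected B-score, at least 3 SD from the plate mean, either direction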;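 also: B-score of the F/F0 ratio slope over 7 to 12 s after thallium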
# PTEN del growth – suppresses growth of cells with PTEN deletion | HCT116 PTEN-null viability, CellTiter-Glo, 60 h; active compounds read low | viability, % at 10 µM | actives 1.2% (n = 140,000);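 active = viability at or below a set limit, 4 SD under the median of all tested compounds, cut at about 3.7% in these data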;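 also: PTEN knockout HCT116 line with beta catenin targeted HCT116 as companion control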
# Lmaj promast – reduces viability of Leishmania major promastigotes. resazurin fluorescence viability. inhibition, % at 10 µM. actives 9% (n = 200,000); in the data active = inhibition above about 50%;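 also: promastigotes grown with compound for 44 hours at 28 °C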
# * marks the source's active call; other numbers are inactive results; / = no result shown. In the library only some 10% were active in any assay of this set; here they are far more common.
SMILES,p97 inhibitor,Insulin prom inh,HCT116 bCat-KO,ROMK primary,PTEN del growth,Lmaj promast
Cc1cccc2sc(NNC(=O)C3COc4ccccc4O3)nc12 (centres undefined),2.8,0.0,1.2*,-2.16,0.5*,-5.3
CCS(=O)(=O)c1nc(S(=O)(=O)c2ccc(Cl)cc2)c(NCc2ccccn2)s1,6.4,/,/,0.145,/,4.3
CNc1ccc(/C=C2\CSc3ccccc3C2=O)cc1[N+](=O)[O-],-4.0,/,/,/,/,99.5*
C=CCOc1ccc(CNC(C)(C)CO)cc1OCC,-1.2,26.0,92.7,/,80.8,-3.4
O=C(CSc1ncn[nH]1)N(C1CCCCC1)C1CCCCC1,-2.9,12.5,84.7,0.778,83.1,3.7
Cc1cccc(-n2c(N)cc(=O)[nH]c2=S)c1C,1.9,-21.6,103.0,/,98.3,-1.8
O=C(Nc1ccc(Cl)cc1)N1CCC(CO)(Cc2ccccc2)CC1,4.8,7.1,/,-2.18,/,-0.6
CCCn1nnc(NC(=O)c2ccc(-c3cccc(Cl)c3)o2)n1,4.2,-10.8,99.2,/,99.6,76.8*
O=C(c1ccco1)N1CCN(Cc2cn[nH]c2-c2ccc(F)cc2F)CC1,0.5,/,/,-1.94,/,-3.1
CN(C)c1ccc(NC(=O)CCCc2ccccc2)cc1,-0.5,63.6,93.6,/,90.6,76.5*
O=S(=O)(c1ccc(F)cc1)N1CCC(N2CCCCCC2)CC1,4.4,25.6,90.0,/,90.3,98.0*
CCCn1nnc(NC(=O)c2cc(Br)ccc2OC)n1,3.1,83.9*,76.1,-0.228,80.7,2.9
COc1ccc(CN2CCCC(C(=O)c3cccc(OC(C)C)c3)C2)cc1Cn1cccn1 (centres undefined),0.0,/,/,-1.17,/,16.5
COc1ccc(N2C3=C(CC4=C2CC(C)(C)CC4=O)C(=O)CC(C)(C)C3)cc1,1.9,-62.9,1.1*,/,1.1*,100.4*
CC1CN(CC(=O)Nc2cccc(C(=O)Nc3cccc(C(F)(F)F)c3)c2)CC(C)O1 (centres undefined),0.0,-26.7,58.3,-0.579,42.5,13.0
COc1ccc(OC)c(NC(=O)C(CC(=O)O)NCc2ccco2)c1 (centres undefined),2.5,0.0,99.6,0,104.4,-1.8
O=C(Cn1cc2c(n1)CCCCC2)NC1CCN(Cc2ccccc2)CC1,/,/,77.9,/,79.6,82.6*
COc1ccc(C=O)cc1COc1ccc([N+](=O)[O-])c(C)c1,3.5,/,/,1.87,/,36.8
COc1cccc(-n2c(SCC(=O)NCc3ccco3)nnc2-c2c[nH]c3ccccc23)c1,0.3,/,89.3,/,85.6,98.4*
CC(=O)Nc1ccc2nc(CN3CCC(CO)(CCc4ccccc4)CC3)ccc2c1,-2.7,/,/,/,/,/
COc1ccc(C2(CNC(=O)c3cccs3)CCOCC2)cc1,1.9,/,/,-0.00522,/,-7.4
Cc1ccccc1NC(=O)N1CCCC(c2nc(-c3ccc(C(C)C)cc3)no2)C1 (centres undefined),0.8,/,104.8,/,100.6,84.9*
C=CCN(CC=C)CCOc1cccc2ccccc12,-1.2,-50.0,78.1,-0.509,92.2,62.0*
Cc1cccc(N2CSC3=C(C#N)C(c4ccc(C)o4)CC(=O)N3C2)c1 (centres undefined),17.3*,44.4,97.3,/,96.5,-3.0
Clc1nc(CN2CCCCC2)nc2sc3c(c12)CCC3,5.5,31.6,/,-1.03,/,44.0
SMILES,p97 inhibitor,Insulin prom inh,HCT116 bCat-KO,ROMK primary,PTEN del growth,Lmaj promast
CCCC(=O)Nc1nc(C)c(-c2csc(Nc3cc(OC)ccc3OC)n2)s1,5.0,8.9,74.7,/,61.2,47.4
CCn1c(SCC(=O)NCc2ccco2)nnc1-c1c[nH]c2ccccc12,1.7,-57.8,102.8,-0.208,99.5,1.6
CCN(CC)CC(=O)Nc1ccc(-c2ccc(NC(=O)CN(CC)CC)c(OC)c2)cc1OC,3.2,/,/,-0.452,/,20.9
COC(=O)[C@H](C)NC(=O)Nc1cccc(C(F)(F)F)c1,2.2,1.3,81.4,/,94.0,-2.5
O=C(c1ccc2c(c1)OCO2)N1CCN(c2ccc(C(F)(F)F)cn2)CC1,0.3,22.2,95.4,/,96.9,76.3*
O=C(CN1CCCC1=O)NC1(C(F)(F)F)NC(=O)N(Cc2ccccc2)C1=O (centres undefined),2.5,51.4,93.2,/,87.1,-3.0
Cc1onc(-c2c(Cl)cccc2Cl)c1COC(=O)c1ccc(Cl)cc1,-2.3,/,/,/,/,/
Cc1ccc(C(C)C)c(OCC(=O)c2c(O)c3ccccc3oc2=O)c1,3.6,/,/,-1.51,/,-7.4
COc1ccc(/C=C/C(=O)NC(=S)NNC(=O)c2ccco2)cc1OC,6.1,/,/,/,/,/
CCOC(=O)/C(C#N)=C/c1ccc(OCC(=O)Nc2ccc(C)c(C)c2)c(OC)c1,1.7,11.1,102.0,-1.63,93.6,51.7*
COc1cccc(OCc2nnc(SCC(=O)NCc3ccco3)n2CCc2ccccc2)c1,0.0,-79.4,93.9,/,96.1,91.2*
CCOc1ccc(-n2nnc3c(=O)n(CC(=O)N4CCCc5ccccc54)cnc32)cc1,-1.3,/,69.6,/,60.0,54.8*
CCn1c(CCNC(=O)c2ccc(C)cc2)nnc1SCc1ccc(Cl)c(Cl)c1,-1.4,/,88.8,/,98.8,5.5
CCC(=O)N(Cc1ccc(S(N)(=O)=O)cc1)C1CC(=O)N(c2ccccc2)C1=O (centres undefined),-3.2,40.0,/,1.05,/,-7.0
O=C(CN1CCN(Cc2ccc3c(c2)OCO3)CC1)N1CCc2[nH]c3ccccc3c2C1,3.8,/,90.9,/,92.8,82.2*
COCCn1c(-c2ccccc2)csc1=Nc1cccnc1,-0.7,0.0,/,0.438,/,4.6
COc1cc(C(=O)Nc2nc(-c3ccc(Cl)cc3)c(C)s2)ccc1OCC(=O)Nc1ccc(F)cc1,-1.1,/,33.4,/,14.8,-2.8
COc1cccc(/C=N/NC(=O)c2cc(-c3cccn3C)n[nH]2)c1O,-0.8,/,10.1,/,8.0,98.4*
COc1ccc(CNCc2cc3c(C(C)(C)C)nn(-c4ccccc4)c3[nH]c2=O)cc1,4.4,-25.0,0.5*,-0.263,0.6*,17.4
CC(O)CNCCOc1ccccc1OCc1ccccc1 (centres undefined),-1.7,/,/,-1,/,87.9*
COc1ccccc1C1C=C(c2ccc(Cl)cc2)Nc2nc(N3C(=O)CCC3=O)nn21 (centres undefined),-5.0,28.6,105.0,-5.99*,103.5,0.4
CCN(CC)S(=O)(=O)c1ccc(OC)c(NC(=S)Nc2ccc(C)c(C)c2)c1,3.2,0.0,88.8,-1.09,90.7,61.7*
N#CC(C#N)=C1C=CC=CN1/C(=C\c1ccco1)C(=O)c1ccc(Br)cc1,2.9,-220.0,6.5,/,3.9,24.0
CCOC(=O)N1CCN(C(=O)CN(c2ccc3c(c2)OCO3)S(C)(=O)=O)CC1,-4.0,79.0*,94.2,-0.327,96.6,-3.2
CCn1cc(C(=O)OCc2ccccc2)c(=O)c2ccc(C)nc21,-1.3,-14.3,75.9,1.1,78.1,77.8*
CC1CC(C)(C)NC(=S)O1 (centres undefined),3.5,/,/,0.626,/,-4.4
Cc1cc(C)c2c(N)c(C(=O)c3ccc(Cl)c(Cl)c3)sc2n1,3.5,70.0*,/,-0.466,/,100.2*
Cc1cccc(NC(=O)COc2cccc3c2CCN(C)C3=O)c1C,6.9,/,/,-0.0163,/,-5.2
O=C(Cc1ccccc1)NC1CCN(Cc2ccccc2)CC1,2.9,/,/,0,/,81.8*
